# Experimental data taken from PubChem BioAssay (Tox21).
# Results filed as inconclusive are left out. Active and inactive are the calls of the source. The call rests on the fitted dose curve; in most records, active means well fitted curve in the direction sought with a large enough effect in the repeat runs; inconclusive means weak or mixed curves; inactive means no such curve, though single readings can be large; an effect the other way counts as inactive or inconclusive. Where a SMILES comes first, the peptide text is derived from it.
# Test: A CellTox Green Cytotoxicity Assay to monitor cytotoxicity in HEK293 cells - 40 hour (AID 1224871); further: nearly all actives have a fitted effect of over 45% in size
# Settings: CellTox Green fluorescence; series mostly up to 76.8 µM; cytotoxicity increase: at the top concentration
# Method in brief: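 Seeding of HEK293 cells together with cytotoxicity dye preceded a 5 h incubation at 37 C/5% CO2. Test compounds in DMSO were then added and fluorescence monitored across 40 h.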
# On the % scale 0 is the no-effect control and ±100 the full control effect.
row,SMILES,cytotoxicity increase
1,CSc1cnccn1,-13.1% (inactive)
2,OC1(c2ccc(Cl)cc2)CCNCC1,-9.27% [at 35.3 µM] (inactive)
3,[O]=[Mo](=[O])=[O],-43.2% [at 15.8 µM] (inactive)
4,C=CCSSCCC,-0.462% (inactive)

# Test: qHTS RealTime-Glo MT Cell Viability Assay in HEK293 cells - 16 hour (AID 1224872); further: top concentration of the series differs between compounds; nearly all actives have a fitted effect of over 50% in size
# Settings: RealTime-Glo luminescence; series mostly up to 76.8 µM; activity change, negative = cytotoxicity: at the top concentration
# Method in brief: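 HEK293 cells seeded with NanoLuc/prosubstrate reagent, rested 5 h at 37 C, then dosed and kept at 37 C up to 40 h. Nonlytic real-time luminescence from viable cells read at 0, 8, 16, 24, 32 and 40 h.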
row,SMILES,"activity change, negative = cytotoxicity"
1,CC(=O)CCC1=C(C)CCCC1(C)C,-9.47% (inactive)
2,CNCCS(=O)(=O)O,4% (inactive)
3,CC(=O)C(C)O (stereo unspecified),19.6% (inactive)
4,CC1=NN(c2ccc(S(=O)(=O)O)cc2)C(=O)C1,9.75% (inactive)
5,C=CCOC(=O)CCCCCC,1.43% (inactive)
6,CCO,-8.23% (inactive)
7,Cc1ccc2c(c1)C(=O)c1ccccc1C2=O,20.5% (inactive)
8,CC(C)COC(=O)c1ccccc1,0.0667% (inactive)
9,NCC1(Cc2noc(=O)[nH]2)CCCCC1,13.9% (inactive)
10,Cc1ccnc(N)c1,-4.48% (inactive)
11,CCn1cc(C(=O)O)c(=O)c2cnc(N3CCCC3)nc21,1.68% [at 6.97 µM] (inactive)
12,CCC[C@@H]1C[C@@H](C(=O)N[C@@H]([C@H]2O[C@H](SC)[C@H](O)[C@@H](O)[C@H]2O)[C@@H](C)O)N(C)C1,3.25% [at 35.3 µM] (inactive)
13,C=CC(=O)OCC1CCCO1 (stereo unspecified),12.1% (inactive)
14,C=C(C)[C@@H]1CC=C(C)CC1,2.49% (inactive)
15,Nc1nnnn1-c1ccccc1,6.97% [at 35.3 µM] (inactive)
16,Cc1ccc(C(C)NC(=O)[C@@H](NC(=O)OC(C)C)C(C)C)cc1 (stereo partly specified),-7.09% (inactive)
17,CSc1cnccn1,-13.8% (inactive)

row,SMILES,"activity change, negative = cytotoxicity"
1,COS(=O)(=O)O,3.12% (inactive)
2,CC(C)OC(=O)CCC(=O)OC(C)C,9.31% (inactive)
3,CC1CC(=O)CC(C)(C)C1 (stereo unspecified),13.5% (inactive)
4,O=C(O)CNC(=O)CNC(=O)CNC(=O)CSC(=O)c1ccccc1,9.88% [at 35.3 µM] (inactive)
5,CCc1occc(=O)c1O,4.2% (inactive)
6,CC(C)NCC(O)c1ccc2ccccc2c1 (stereo unspecified),-19.3% [at 35.3 µM] (inactive)
7,CC(=O)N[C@@H](CO)C(=O)N[C@@H](CC(=O)O)C(=O)N[C@@H](CCCCN)C(=O)N1CCC[C@H]1C(=O)O (Ac-SDKP-OH),2.66% [at 35.3 µM] (inactive)
8,NCCOCCN,17.6% (inactive)
9,COc1cc(/C=C/C(N)=O)cc(OC)c1OC,-4.99% [at 35.3 µM] (inactive)
10,CC(C)[C@H]1CC[C@H](C)C[C@@H]1O,5.71% (inactive)
11,O=C(O)[C@H](O)c1ccccc1,0.101% [at 35.3 µM] (inactive)
12,CC(=O)Nc1ccc(OC(=O)c2ccccc2OC(C)=O)cc1,0.0104% [at 35.3 µM] (inactive)
13,CC(=O)OC(C)=O,5.23% (inactive)
14,CC(=O)CC(=O)Nc1ccc(C)cc1C,-12.1% (inactive)
15,COc1ccc(CCO)cc1,12% (inactive)
16,O=[N+]([O-])c1c(Cl)cc(Cl)cc1Cl,-5.24% (inactive)

# Test: qHTS RealTime-Glo MT Cell Viability Assay in HepG2 cells - 8 hour (AID 1224873); further: nearly all actives have a fitted effect of over 55% in size
# Settings: RealTime-Glo luminescence; series mostly up to 76.8 µM; viability change, negative = cytotoxic: at the top concentration
# Method in brief: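 Real-time viability: cells seeded at 600 per well together with NanoLuc and cell-permeant prosubstrate, compounds added after 5 h incubation. Luminescence tracked at 0, 8, 16, 24, 32 and 40 h of exposure.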
row,SMILES,"viability change, negative = cytotoxic"
1,CC(=O)CCC1=C(C)CCCC1(C)C,0.972% (inactive)
2,CC(=O)C(C)O (stereo unspecified),-0.431% (inactive)
3,CCO,-2.41% (inactive)
4,CC(C)COC(=O)c1ccccc1,1.88% (inactive)
5,NCC1(Cc2noc(=O)[nH]2)CCCCC1,2.44% (inactive)
6,Cc1ccnc(N)c1,-0.626% (inactive)
7,CCn1cc(C(=O)O)c(=O)c2cnc(N3CCCC3)nc21,5.81% [at 6.97 µM] (inactive)
8,C=CC(=O)OCC1CCCO1 (stereo unspecified),-4.08% (inactive)
9,C=C(C)[C@@H]1CC=C(C)CC1,2.49% (inactive)
10,Nc1nnnn1-c1ccccc1,1.12% [at 35.3 µM] (inactive)
11,Cc1ccc(C(C)NC(=O)[C@@H](NC(=O)OC(C)C)C(C)C)cc1 (stereo partly specified),-7.98% (inactive)
12,COS(=O)(=O)O,2.19% (inactive)
13,CC(C)OC(=O)CCC(=O)OC(C)C,-1.93% (inactive)
14,CC1CC(=O)CC(C)(C)C1 (stereo unspecified),-0.588% (inactive)
15,O=C(O)CNC(=O)CNC(=O)CNC(=O)CSC(=O)c1ccccc1,2.96% [at 35.3 µM] (inactive)
16,CCc1occc(=O)c1O,9.77% (inactive)
17,CC(C)NCC(O)c1ccc2ccccc2c1 (stereo unspecified),-0.0889% [at 35.3 µM] (inactive)
18,CC(=O)N[C@@H](CO)C(=O)N[C@@H](CC(=O)O)C(=O)N[C@@H](CCCCN)C(=O)N1CCC[C@H]1C(=O)O (Ac-SDKP-OH),0.116% [at 35.3 µM] (inactive)
19,OC1(c2ccc(Cl)cc2)CCNCC1,1.59% [at 35.3 µM] (inactive)
20,NCCOCCN,1.54% (inactive)
21,COc1cc(/C=C/C(N)=O)cc(OC)c1OC,1.95% [at 35.3 µM] (inactive)
22,CC(=O)Nc1ccc(OC(=O)c2ccccc2OC(C)=O)cc1,0.941% [at 35.3 µM] (inactive)
23,[O]=[Mo](=[O])=[O],2.7% [at 15.8 µM] (inactive)
24,CC(=O)OC(C)=O,1.22% (inactive)
25,C=CCSSCCC,6.03% (inactive)
26,COc1ccc(CCO)cc1,2.44% (inactive)

# Test: qHTS RealTime-Glo MT Cell Viability Assay in HEK293 cells - 40 hour (AID 1224874); further: nearly all actives have a fitted effect of over 50% in size
# Settings: RealTime-Glo luminescence; max response: active compounds read low
# Method in brief: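 Tox21 screen in HEK293 using RealTime-Glo MT chemistry, with cells and reagent co-dispensed. Luminescence proportional to viable cell number was captured at intervals during 40 h compound exposure at 37 C.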
row,SMILES,max response
1,CC(=O)CCC1=C(C)CCCC1(C)C,-7.96% (inactive)
2,CNCCS(=O)(=O)O,4.21% (inactive)
3,CC(=O)C(C)O (stereo unspecified),16% (inactive)
4,CC1=NN(c2ccc(S(=O)(=O)O)cc2)C(=O)C1,3.12% (inactive)
5,C=CCOC(=O)CCCCCC,3.28% (inactive)
6,CCO,0.927% (inactive)
7,Cc1ccc2c(c1)C(=O)c1ccccc1C2=O,5.01% (inactive)
8,CC(C)COC(=O)c1ccccc1,2.33% (inactive)
9,Cc1ccnc(N)c1,-4.39% (inactive)
10,CCn1cc(C(=O)O)c(=O)c2cnc(N3CCCC3)nc21,10.4% (inactive)
11,CCC[C@@H]1C[C@@H](C(=O)N[C@@H]([C@H]2O[C@H](SC)[C@H](O)[C@@H](O)[C@H]2O)[C@@H](C)O)N(C)C1,0.684% (inactive)
12,C=CC(=O)OCC1CCCO1 (stereo unspecified),0.647% (inactive)
13,C=C(C)[C@@H]1CC=C(C)CC1,1.3% (inactive)
14,Nc1nnnn1-c1ccccc1,0.0553% (inactive)
15,Cc1ccc(C(C)NC(=O)[C@@H](NC(=O)OC(C)C)C(C)C)cc1 (stereo partly specified),-6.73% (inactive)
16,CCOC(CN1CCN(CC(C)C(=O)c2ccccc2)CC1)c1ccccc1 (stereo unspecified),-27.6% (inactive)
17,COS(=O)(=O)O,-1.57% (inactive)

row,SMILES,max response
1,CC(C)OC(=O)CCC(=O)OC(C)C,8.19% (inactive)
2,CC1CC(=O)CC(C)(C)C1 (stereo unspecified),-1.21% (inactive)
3,O=C(O)CNC(=O)CNC(=O)CNC(=O)CSC(=O)c1ccccc1,6.64% (inactive)
4,CCc1occc(=O)c1O,3.56% (inactive)
5,CC(C)NCC(O)c1ccc2ccccc2c1 (stereo unspecified),-5.31% (inactive)
6,CC(=O)N[C@@H](CO)C(=O)N[C@@H](CC(=O)O)C(=O)N[C@@H](CCCCN)C(=O)N1CCC[C@H]1C(=O)O (Ac-SDKP-OH),3.58% (inactive)
7,OC1(c2ccc(Cl)cc2)CCNCC1,3.5% (inactive)
8,NCCOCCN,1.68% (inactive)
9,COc1cc(/C=C/C(N)=O)cc(OC)c1OC,-21.8% (inactive)
10,CC(C)[C@H]1CC[C@H](C)C[C@@H]1O,2.31% (inactive)
11,O=C(O)[C@H](O)c1ccccc1,0.819% (inactive)
12,CC(=O)Nc1ccc(OC(=O)c2ccccc2OC(C)=O)cc1,3.46% (inactive)
13,CC(=O)OC(C)=O,9.5% (inactive)
14,CC(=O)CC(=O)Nc1ccc(C)cc1C,-1.23% (inactive)
15,COc1ccc(CCO)cc1,21.3% (inactive)
16,O=[N+]([O-])c1c(Cl)cc(Cl)cc1Cl,-1.77% (inactive)
